Drawing on PMC5700166, this text covers binding signal for 13 sequences.

Positions count from the first letter of the chain named.

Holding throughout (experiment): protein-binding microarray (PBM); PBM: ~300 nM protein, 6 mM HEPES pH 7.8, 80 mM KCl, 0.5 mM EDTA, 0.5 mM EGTA, 6% glycerol, 35 ng/ul poly-dIdC, 1% milk, 1 h, room temperature; Ap Aiptasia and Nv Nematostella (sea anemones) / Co Capsaspora / Aq Amphimedon (sponge) / Dm Drosophila / Hu human; RHD is the Rel homology domain; high values mean tight binding
Common to all, as to conditions: dsDNA, one strand shown

Test [1] concerns the target T1, GST-Ap-NF-kB RHD (Exaiptasia pallida (Aiptasia), UniProt A0A913YAJ5 2-422).
T1 sequence: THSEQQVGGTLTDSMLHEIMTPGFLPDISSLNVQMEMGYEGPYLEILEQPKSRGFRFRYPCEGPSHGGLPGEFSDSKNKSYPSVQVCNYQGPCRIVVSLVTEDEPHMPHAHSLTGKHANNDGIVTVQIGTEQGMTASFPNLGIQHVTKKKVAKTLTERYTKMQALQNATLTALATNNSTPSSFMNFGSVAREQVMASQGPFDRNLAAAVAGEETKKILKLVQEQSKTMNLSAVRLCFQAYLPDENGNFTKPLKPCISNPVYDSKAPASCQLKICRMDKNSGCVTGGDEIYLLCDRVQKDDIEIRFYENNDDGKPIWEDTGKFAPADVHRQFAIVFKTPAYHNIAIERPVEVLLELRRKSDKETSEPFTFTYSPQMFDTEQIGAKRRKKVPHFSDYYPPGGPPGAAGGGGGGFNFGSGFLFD

Test [2] addresses T2, GST-Nv-NF-kB (Cys allele) (Nematostella vectensis, UniProt E5G601 2-411).
T2 sequence: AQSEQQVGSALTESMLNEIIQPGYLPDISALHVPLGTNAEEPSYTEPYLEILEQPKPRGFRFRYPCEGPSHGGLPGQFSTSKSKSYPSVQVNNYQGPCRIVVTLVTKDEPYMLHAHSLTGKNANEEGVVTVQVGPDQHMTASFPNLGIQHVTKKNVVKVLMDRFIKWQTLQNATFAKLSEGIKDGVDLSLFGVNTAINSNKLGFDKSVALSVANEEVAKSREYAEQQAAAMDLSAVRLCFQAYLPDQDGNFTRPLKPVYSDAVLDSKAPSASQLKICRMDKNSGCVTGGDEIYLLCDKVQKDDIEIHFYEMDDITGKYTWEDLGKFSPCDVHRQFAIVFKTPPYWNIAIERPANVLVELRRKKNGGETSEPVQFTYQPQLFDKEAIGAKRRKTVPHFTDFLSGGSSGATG

Test [3] concerns the target T3, GST-Nv-NF-kB (Ser allele) (Nematostella vectensis, UniProt A7UNT2 2-411).
T3 sequence: T2 sequence with Q21R, C66S, S207N, E215Q, V217A, E225K, A268E, D399E

The target of test [4] is T4, GST-Co-NF-kB (Capsaspora owczarzaki, UniProt F1ARL5 200-546).
T4 sequence: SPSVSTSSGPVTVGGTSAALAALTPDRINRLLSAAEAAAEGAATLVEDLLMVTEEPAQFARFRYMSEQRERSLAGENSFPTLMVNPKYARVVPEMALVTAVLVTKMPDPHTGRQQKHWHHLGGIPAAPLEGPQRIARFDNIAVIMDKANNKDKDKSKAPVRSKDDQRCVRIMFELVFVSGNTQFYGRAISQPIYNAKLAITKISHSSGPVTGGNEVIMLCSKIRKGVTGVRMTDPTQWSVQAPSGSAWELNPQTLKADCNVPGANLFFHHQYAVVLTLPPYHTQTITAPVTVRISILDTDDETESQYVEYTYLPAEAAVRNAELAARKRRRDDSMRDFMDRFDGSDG

In test [5] the target is T5, GST-Dm-Relish (Drosophila melanogaster, UniProt Q94527 99-473).
T5 sequence: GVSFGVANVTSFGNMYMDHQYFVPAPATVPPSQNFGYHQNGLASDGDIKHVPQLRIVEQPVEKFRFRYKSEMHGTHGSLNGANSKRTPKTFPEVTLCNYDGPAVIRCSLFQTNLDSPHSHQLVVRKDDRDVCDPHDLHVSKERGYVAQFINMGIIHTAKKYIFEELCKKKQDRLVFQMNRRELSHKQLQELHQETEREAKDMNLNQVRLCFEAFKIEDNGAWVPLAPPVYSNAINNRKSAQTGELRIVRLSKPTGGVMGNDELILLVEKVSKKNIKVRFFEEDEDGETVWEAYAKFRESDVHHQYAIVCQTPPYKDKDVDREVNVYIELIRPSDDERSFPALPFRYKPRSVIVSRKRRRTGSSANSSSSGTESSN

Test [6] has as its target T6, GST-Aq-NF-kB (Amphimedon queenslandica, UniProt A9Y5G7 2-389).
T6 sequence: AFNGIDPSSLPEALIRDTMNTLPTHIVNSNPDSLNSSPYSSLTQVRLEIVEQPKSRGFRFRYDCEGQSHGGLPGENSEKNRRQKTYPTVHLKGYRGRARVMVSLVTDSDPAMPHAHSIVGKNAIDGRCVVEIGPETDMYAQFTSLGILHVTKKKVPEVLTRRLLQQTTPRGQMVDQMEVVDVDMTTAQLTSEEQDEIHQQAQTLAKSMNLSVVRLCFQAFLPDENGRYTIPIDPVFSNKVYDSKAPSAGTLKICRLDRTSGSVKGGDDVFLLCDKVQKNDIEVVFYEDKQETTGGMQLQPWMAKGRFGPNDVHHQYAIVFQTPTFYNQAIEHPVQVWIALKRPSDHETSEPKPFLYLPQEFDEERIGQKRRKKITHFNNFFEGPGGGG

On to “CCGATTAACATCAGGGGAACTCATGATGTTAATCGGGTCTTGATTCGCTTGACGCTGCTG”, for which the binding signal in test [1] is 6.56 z-score; in test [2] it was 6.78 z-score; in test [3] it was 7.59 z-score; in test [4], 5.3 z-score; in test [5], 6.03 z-score; in test [6], 4.88 z-score.
As to “CCGATTAACATCATGCCCGGGAATGATGTTAATCGGGTCTTGATTCGCTTGACGCTGCTG”, the binding signal in test [1] is 1.55 z-score; in test [2], 1.27 z-score; in test [4], 3.51 z-score; in test [6], 2.72 z-score.
“CCGATTAACATCAACTTTCCCAGTGATGTTAATCGGGTCTTGATTCGCTTGACGCTGCTG”: the binding signal is 1.05 z-score in test [1], 2 z-score in test [2], 3.84 z-score in test [4] and 3.06 z-score in test [6].
With “CCGATTAACATCAAATAATTCCCTGATGTTAATCGGGTCTTGATTCGCTTGACGCTGCTG”, the binding signal in test [1] was determined as 4.23 z-score; in test [2], 7.21 z-score; in test [3] it was 7.13 z-score; in test [4], 5.48 z-score; in test [5], 4.85 z-score; in test [6], 6.69 z-score.
Consider “CCGATTAACATCAGGGAATCAGATGATGTTAATCGGGTCTTGATTCGCTTGACGCTGCTG”, for which the binding signal in test [1] came to 1.26 z-score; in test [2] it was 1.61 z-score; in test [4], 1.68 z-score; in test [6], 1.84 z-score.
In the case of “CCGATTAACATCAGGAAAGTACCTGATGTTAATCGGGTCTTGATTCGCTTGACGCTGCTG”, the binding signal in test [1] amounted to 3.4 z-score; in test [2] it was 5.99 z-score; in test [3], 8.2 z-score; in test [5] it was 8.08 z-score; in test [6], 6.27 z-score.
“CCGATTAACATCAAGGGAAAAAATGATGTTAATCGGGTCTTGATTCGCTTGACGCTGCTG”: the binding signal turned out to be 3.77 z-score in test [1]; 5.84 z-score in test [2]; 7.2 z-score in test [3]; 5.23 z-score in test [4]; 1.86 z-score in test [5]; 4.83 z-score in test [6].
As for “CCGATTAACATCAAATTCCCACGTGATGTTAATCGGGTCTTGATTCGCTTGACGCTGCTG”, the binding signal in test [1] was determined as 2.06 z-score; in test [2], 3.63 z-score; in test [3] it was 3.63 z-score; in test [4] it was 2.77 z-score; in test [5] it was 3.95 z-score; in test [6] it was 2.61 z-score.
With “CCGATTAACATCAGATTTCTCCCTGATGTTAATCGGGTCTTGATTCGCTTGACGCTGCTG”, the binding signal in test [1] was found to be 1.96 z-score; in test [2] it was 3.11 z-score; in test [4] it was 2.92 z-score; in test [6], 3.18 z-score.
For the sequence “CCGATTAACATCACCTTGGGAAATGATGTTAATCGGGTCTTGATTCGCTTGACGCTGCTG”, the binding signal in test [1] came out at 1.21 z-score; in test [2], 1.7 z-score; in test [4] it was 2.79 z-score; in test [6], 1.62 z-score.
The corresponding values for “CCGATTAACATCAGGGAAAAGAATGATGTTAATCGGGTCTTGATTCGCTTGACGCTGCTG” are 2.43 z-score, 4.22 z-score, 2.97 z-score and 3.22 z-score.
For “CCGATTAACATCACTTTCCCCCCTGATGTTAATCGGGTCTTGATTCGCTTGACGCTGCTG”, the binding signal in test [1] stood at 5.84 z-score; in test [2], 5.86 z-score; in test [3], 7.31 z-score; in test [4], 9.03 z-score; in test [5], 4.29 z-score; in test [6], 5.34 z-score.
With “CCGATTAACATCAGGGAGACCCCTGATGTTAATCGGGTCTTGATTCGCTTGACGCTGCTG”, the binding signal in test [1] came to 6.28 z-score; in test [2], 3.82 z-score; in test [3], 1.04 z-score; in test [4] it was 2.28 z-score; in test [5], 6.09 z-score; in test [6] it was 6.87 z-score.
